The assay deals with MAP kinase-activated protein kinase 3 (Homo sapiens) (UniProt Q16644). Particulars: at 1 µM.
Sequence of MAP kinase-activated protein kinase 3 (Homo sapiens) (Q16644 whole entry, looked up): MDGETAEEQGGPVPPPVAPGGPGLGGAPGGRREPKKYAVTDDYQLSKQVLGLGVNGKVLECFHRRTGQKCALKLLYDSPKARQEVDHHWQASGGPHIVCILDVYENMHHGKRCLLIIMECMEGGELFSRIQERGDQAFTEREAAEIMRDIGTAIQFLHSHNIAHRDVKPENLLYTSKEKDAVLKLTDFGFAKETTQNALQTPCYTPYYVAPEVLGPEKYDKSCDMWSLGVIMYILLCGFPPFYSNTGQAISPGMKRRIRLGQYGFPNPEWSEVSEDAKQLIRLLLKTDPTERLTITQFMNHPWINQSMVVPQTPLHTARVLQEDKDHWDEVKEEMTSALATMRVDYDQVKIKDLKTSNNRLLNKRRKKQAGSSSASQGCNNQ
With `O=Nc1c(-c2c(O)[nH]c3ccccc23)[nH]c2ccccc12`, the residual activity was 117%.

As to `CCC(=O)Nc1ccc2ncnc(Nc3cccc(Br)c3)c2c1`, the residual activity turned out to be 89%.

With `O=c1c2ccccc2[nH]c(=S)n1CCN1CCC(=C(c2ccc(F)cc2)c2ccc(F)cc2)CC1`, the residual activity came to 89%.

For `N#C/C(=C(\N)Sc1ccc(N)cc1)c1ccccc1C(F)(F)F`, the residual activity was 98%.

Consider `COc1ccc2c(c1)c(C1=C(c3c[nH]c4ccccc34)C(=O)NC1=O)cn2CCCN(C)C`, for which the residual activity amounted to 103%.

Turning to `Nc1nc(Nc2ccc(S(N)(=O)=O)cc2)nn1C(=S)Nc1c(F)cccc1F`, the residual activity worked out at 97%.

For `O=C1NC(=O)/C(=C\c2ccc3nccnc3c2)S1`, the residual activity was determined as 97%.

For the compound `O=[N+]([O-])c1ccc(-c2nc(-c3ccc(F)cc3)c(-c3ccncc3)[nH]2)cc1`, the residual activity turned out to be 105%.

For the compound `Cn1nc2c3c(cccc31)C(=O)c1ccccc1-2`, the residual activity amounted to 93%.

As to `Nc1cccc(-c2cc3c(Oc4cccc(O)c4)ncnc3[nH]2)c1`, the residual activity amounted to 126%.

For `CCOc1cc2ncnc(Nc3cccc(Br)c3)c2cc1OCC`, the residual activity turned out to be 106%.

Take `O=C1NC(=O)/C(=C/c2ccc3c(c2)OC(F)(F)O3)S1`: the residual activity is 95%.

Take `Nc1ncnc2c1c(-c1ccc(Oc3ccccc3)cc1)cn2C1CCCC1`: the residual activity is 114%.

Turning to `O=C1Cc2c([nH]c3ccc([N+](=O)[O-])cc23)-c2ccccc2N1`, the residual activity came out at 75%.

Regarding `CCCCc1c(-c2ccc(OC)cc2)[nH]c2nccnc12`, the residual activity was 130%.

Take `CC(C)n1cnc2/c(=N/c3cccc(Cl)c3)nc(NCCO)[nH]c21`: the residual activity was determined as 116%.

Regarding `O=C1NC(=O)c2cc(Nc3ccc(F)cc3)c(Nc3ccc(F)cc3)cc21`, the residual activity was determined as 90%.

In the case of `O=C(Nc1cccc(Nc2nccc(Nc3cccc(C(F)(F)F)c3)n2)c1)C1CC1`, the residual activity is 122%.

Regarding `Oc1c2ccccc2c2c3c(cccc13)N=N2`, the residual activity was 100%.

With `COc1ccc(S(=O)(=O)N(CCO)c2ccccc2CN(C)C/C=C/c2ccc(Cl)cc2)cc1`, the residual activity was 118%.

`COc1cc2ncnc(N3CCN(C(=O)Nc4ccc(Oc5ccccc5)cc4)CC3)c2cc1OC`: the residual activity was found to be 100%.

Regarding `COc1cccc(-c2cc(=O)c3ccccc3o2)c1N`, the residual activity worked out at 122%.

`O=C1NC(=O)C(c2cn(CCCn3ccnc3)c3ccccc23)=C1Nc1ccccc1`: the residual activity was 126%.

Turning to `Cc1nc(-c2ccccc2)c(-c2ccncc2)o1`, the residual activity is 103%.

In the case of `CCOC(=O)c1c(C)[nH]c(/C=C2\C(=O)Nc3ccccc32)c1C`, the residual activity came out at 98%.

With `O=C(Nc1cccc(Nc2cc(Nc3cccc(C(F)(F)F)c3)ncn2)c1)C1CC1`, the residual activity was found to be 90%.

With `CC(C)(C)n1nc(Cc2cccc3ccccc23)c2c(N)ncnc21`, the residual activity is 116%.

For `COc1cc2ncnc(Nc3ccc(O)c(Br)c3)c2cc1OC`, the residual activity is 124%.

In the case of `CCN(CC)CCCCN1c2ccccc2Oc2ccc(Cl)cc21`, the residual activity is 115%.

On to `O=C(O)/C=C/c1cc(Br)c(Br)c(Br)c1Br`, for which the residual activity was determined as 107%.

For the compound `c1ccc(-c2n[nH]c3c2oc2ccccc23)cc1`, the residual activity was found to be 94%.

As for `O=C1NC(=O)c2c1c1c3ccccc3[nH]c1n1cncc21`, the residual activity is 86%.

In the case of `COc1ccc(CNc2nc(N(CCO)CCO)nc3c2ncn3C(C)C)cc1`, the residual activity worked out at 110%.

On to `CC(C)c1nn(-c2c(Cl)cccc2Cl)c2nc(Cc3ccc(OCCO)cc3)[nH]c(=O)c12`, for which the residual activity is 101%.

Regarding `Oc1n[nH]c2nnc(-c3c(-c4ccccc4)nn4ccccc34)cc12`, the residual activity was 98%.

For the compound `Cc1ccc(NC2=CC(=O)c3sc(C)nc3C2=O)cc1`, the residual activity worked out at 85%.

The record behind these values is ChEMBL document CHEMBL2218924, “A broad activity screen in support of a chemogenomic map for kinase signalling research and drug discovery” (Biochem J, 2013).
